The structures appear in SMILES notation. Unmarked numbers belong to inactive results. Inconclusive results are not listed. Active and inactive are the calls of the source. Unless noted, calls come from the whole dose curve; as a rule, active = well fitted curve in the direction sought with a large enough effect in the repeat runs; inconclusive = weak or mixed curves; inactive = no such curve, though single readings can be large; an effect the other way counts as inactive or inconclusive.

The source of these data is PubChem BioAssay (Tox21).

Assay [1] in a line: qHTS assay to identify small molecule agonists of the TGF-beta/Smad signaling pathway - cell viability counter screen (AID 1346829). Note: top concentration of the series differs between compounds; nearly all actives have a fitted effect of over 45% in size. The procedure, abridged: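 Tox21 qHTS format: SBE-bla HEK 293T cells treated with DMSO-dissolved compounds for 5 hr; CellTiter-Glo luminescence after 30 min at room temperature.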
Assay [2] can be described thus: qHTS assay to identify small molecule agonists of the TGF-beta/Smad signaling pathway (AID 1346859; active = well fitted activation curve with a large enough effect in the signal ratio in the repeat runs, not every such curve was filed as active; the % refers to the signal ratio; note: series mostly up to about 77 µM). The procedure, abridged:
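Dual-wavelength fluorescence (460/530 nm emission) quantified beta-lactamase expression under the Smad binding element in HEK 293T cells following 5 hr compound treatment at 37 C.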

Assay [3] addresses Thyrotropin-releasing hormone receptor (Homo sapiens) (UniProt P34981). The assay can be described thus: qHTS assay to identify small molecule antagonists of the thyrotropin-releasing hormone receptor (TRHR) signaling pathway (AID 1346877; active = well fitted inhibition curve with a large enough effect in the repeat runs, not every such curve was filed as active; note: series mostly up to about 51 µM). The essentials:
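Cells (TRHR-HEK293) are plated and kept 18 h at 37 °C/5% CO2. A calcium-sensitive dye is added for 2 h, compound follows for 5 min at room temperature, and TRH is then given at 1 nM final.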

Assay [4] shares this target. The assay can be described thus: qHTS assay to identify small molecule agonists of the thyrotropin-releasing hormone receptor (TRHR) signaling pathway (AID 1346891; calls by dose curve;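 note: HEK293 cells expressing TRHR with calcium dye readout; series mostly up to about 58 µM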). The procedure, abridged:
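Kinetic fluorescence (3 min, 1 s intervals) reported intracellular calcium after compound transfer onto TRHR-Hek293 cells pre-loaded with dye for 2 h at 37 °C.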

Assay [5] can be described thus: Human pregnane X receptor (PXR) small molecule agonists, qHTS cell viability counter screen (AID 1346977). Note: nearly all actives have a fitted effect of over 50% in size. The procedure, abridged: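 HepG2 cells stably carrying the PXR-Luc reporter are cultured with 5% charcoal-stripped FBS and treated with compounds for 24hr. CellTiter-Fluor is added at 23hr and fluorescence is read after 1hr.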
Assay [6] is described as follows: Caspase-3/7 induction in HepG2 cells by small molecules, qHTS assay (AID 1346978). Note: nearly all actives have a fitted effect of over 15% in size. The procedure, abridged:
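Wild-type HepG2 cells, 2,000/well, settled 5 hr at 37 C and 5% CO2, then compound-treated for 17 hr; caspase-3/7 activity read by luminescent Caspase-Glo 3/7 after 30 min at room temperature.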

Assay [7] in a line: Caspase-3/7 induction in CHO-K1 cells by small molecules, qHTS assay (AID 1346980). Note: nearly all actives have a fitted effect of over 15% in size. The essentials:
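Wild-type CHO-K1 cells exposed to compounds for 17hr at 37 C, 5% CO2. Caspase-3/7 activity then measured by Caspase-Glo 3/7 luminescence after 30min at room temperature.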

The nature of assay [8]: Caspase-3/7 induction in HepG2 cells by small molecules, qHTS cell viability counter screen (AID 1346981). Note: series mostly up to about 92 µM; nearly all actives have a fitted effect of over 30% in size. The essentials:
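Steps: seed 2,000 HepG2 cells per well; incubate 5 hr at 37 C; pin-add compounds in DMSO; incubate 16 hr; add CellTiter-Fluor; after 1 hr at 37 C and 5% CO2, read fluorescence.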

Assay [9] has as its target Nuclear receptor subfamily 1 group I member 2 (Homo sapiens) (UniProt O75469). The experiment in a line: Human pregnane X receptor (PXR) small molecule agonists, qHTS assay (AID 1346982). Note: nearly all actives have a fitted effect of over 35% in size. Note: potency is the fitted concentration of half-maximal effect. The procedure, abridged:
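Agonist mode qHTS: PXR-Luc HepG2 cells plated 5 hr before DMSO-dissolved compounds were pinned in, cultured 24 hr at 37 C, 5% CO2; ONE-Glo luminescence readout.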

Assay [10] concerns the target Cytochrome P450 2D6 (Homo sapiens) (UniProt P10635). The assay can be described thus: Cytochrome P450 Family 2 Subfamily D Member 6 (CYP2D6) small molecule antagonists: luciferase reporter qHTS assay (AID 1671196). For activity change, negative = inhibition: series mostly up to about 120 µM. Note: nearly all actives have a fitted effect of over 50% in size. Note: potency is the fitted concentration of half-maximal effect. The procedure, abridged: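 P450-Glo format: CYP2D6 converts a proluciferin substrate to luciferin in an NADPH-driven reaction lasting 1 h at room temperature. Light output, proportional to CYP2D6 activity, reflects interference by test chemicals.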

The target in assay [11] is Cytochrome P450 2C9 (Homo sapiens) (UniProt P11712). The experiment in a line: Cytochrome P450 Family 2 Subfamily C Member 9 (CYP2C9) small molecule antagonists: luciferase reporter qHTS assay (AID 1671198). For activity change, negative = inhibition: series mostly up to about 120 µM. Note: nearly all actives have a fitted effect of over 50% in size. Note: potency is the fitted concentration of half-maximal effect. The essentials:
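P450-Glo proluciferin substrate with CYP2C9 enzyme; 10 min RT preincubation, then NADPH regeneration 1 h at 37C; luciferin detection reagent 20 min RT, luminescence in relative luminescence units.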

Assay [12] addresses Cytochrome P450 1A2 (Homo sapiens) (UniProt P05177). The assay can be described thus: Cytochrome P450 Family 1 Subfamily A Member 2 (CYP1A2) small molecule antagonists: luciferase reporter qHTS assay (AID 1671199). For activity change, negative = inhibition: series mostly up to about 120 µM. Note: nearly all actives have a fitted effect of over 50% in size. Note: potency is the fitted concentration of half-maximal effect. The procedure, abridged: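 Inhibition of CYP1A2 conversion of proluciferin to luciferin, detected by luminescence. Reaction run 1 h at room temperature with NADPH regeneration after brief compound preincubation.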

The target in assay [13] is Voltage-gated inwardly rectifying potassium channel KCNH2 (Homo sapiens) (UniProt Q12809). The assay can be described thus: Human Ether-a-go-go-Related Gene (hERG) channel small molecule antagonists: fluorescence cell-based qHTS assay (AID 1671200). The essentials: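 First, 1000 cells per well are seeded and cultured overnight at 37 C. Next, FluxOR II dye is loaded for 1 h at room temperature, protected from light. After 10 more minutes, stimulus is added and fluorescence is read.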

Assay [14] has as its target Cytochrome P450 3A4 (Homo sapiens) (UniProt P08684). The experiment in a line: Cytochrome P450 Family 3 Subfamily A Member 4 (CYP3A4) small molecule antagonists: luciferase reporter qHTS assay (AID 1671201). For activity change, negative = inhibition: series mostly up to about 120 µM. Note: nearly all actives have a fitted effect of over 50% in size. Note: potency is the fitted concentration of half-maximal effect. The essentials:
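Enzyme and proluciferin substrate are mixed with test chemicals for 10 min, then NADPH regeneration system drives turnover for 1 h at room temperature. A detection reagent halts the reaction; luminescence after 20 min gives relative activity.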

Assay [15] can be described thus: Caspase-3/7 induction in CHO-K1 cells by small molecules, qHTS cell viability counter screen (AID 1346979). Note: nearly all actives have a fitted effect of over 35% in size. The essentials:
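Seeding: 1,500 CHO-K1 cells/well. Rest: 5hr, 37C. Treatment: compounds in DMSO, 16hr. Read: CellTiter-Fluor, 1hr, fluorescence.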

The target in assay [16] is Nuclear receptor subfamily 1 group I member 2 (Rattus norvegicus) (UniProt Q9R1A7). The assay can be described thus: Rat pregnane X receptor (rPXR) activation by small molecules, qHTS assay (AID 1346983). Note: nearly all actives have a fitted effect of over 20% in size. To be noted: rPXR luciferase reporter cells, One-Glo luminescence, 24 h; hits give high values. The procedure, abridged: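 Cell-based rPXR activation assay: rPXR cells, 2,000 per well, rested 5hr at 37 C, then exposed to compounds in DMSO for 24 hr at 37 C. Luciferase activity read by One-Glo luminescence after 30 min at room temperature.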

Assay [17] concerns the target Nuclear receptor subfamily 1 group I member 2 (Homo sapiens) (UniProt O75469). The assay can be described thus: CYP3A4 induction through human pregnane X receptor (PXR) by small molecules, qHTS assay (AID 1346984). Note: nearly all actives have a fitted effect of over 40% in size. The procedure, abridged:
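Steps: seed DPX-2 cells, 5 hr at 37C; pin-transfer compounds; 24 hr at 37C; add Luciferin-IPA (3uM final), 3 hr at 37C; add One-Glo, 30 min RT; read luminescence.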

Assay [18] shares this target. The experiment in a line: Human pregnane X receptor (PXR) activation by small molecules, qHTS assay (AID 1346985). Note: nearly all actives have a fitted effect of over 40% in size. Note: potency is the fitted concentration of half-maximal effect. The essentials:
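DPX-2 cells (HepG2 co-transfected with a PXR response element and a CYP3A4-promoter luciferase construct) were seeded at 2,000 per well, rested 5 hr at 37C, then exposed to DMSO-dissolved compounds for 24 hr. Activation was read as luciferase luminescence.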

The target of assay [19] is Cytochrome P450 2C19 (Homo sapiens) (UniProt P33261). The experiment in a line: Cytochrome P450 Family 2 Subfamily C Member 19 (CYP2C19) small molecule antagonists: luciferase reporter qHTS assay (AID 1671197). Note: series mostly up to about 120 µM; nearly all actives have a fitted effect of over 65% in size. The procedure, abridged:
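Relative luminescence units recorded 20 min after the detection reagent stopped a 1 h, 37C CYP2C19 reaction on proluciferin substrate, which was started by NADPH regeneration following 10 min room-temperature compound preincubation; ketoconazole positive control.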
% is set by controls: 0 for no effect and ±100 for the full control effect.

Chain of Thyrotropin-releasing hormone receptor (Homo sapiens) (P34981 whole entry, looked up): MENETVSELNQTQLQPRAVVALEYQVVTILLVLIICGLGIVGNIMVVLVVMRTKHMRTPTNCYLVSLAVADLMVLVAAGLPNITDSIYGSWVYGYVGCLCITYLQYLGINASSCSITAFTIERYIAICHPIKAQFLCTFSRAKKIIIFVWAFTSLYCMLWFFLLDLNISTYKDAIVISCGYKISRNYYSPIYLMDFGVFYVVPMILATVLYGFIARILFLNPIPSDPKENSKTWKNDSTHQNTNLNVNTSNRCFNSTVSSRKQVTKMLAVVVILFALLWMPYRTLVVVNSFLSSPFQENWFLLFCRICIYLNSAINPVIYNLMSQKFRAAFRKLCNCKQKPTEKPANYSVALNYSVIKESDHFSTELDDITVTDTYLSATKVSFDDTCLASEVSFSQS
Chain of Cytochrome P450 2C9 (Homo sapiens) (P11712 whole entry, looked up): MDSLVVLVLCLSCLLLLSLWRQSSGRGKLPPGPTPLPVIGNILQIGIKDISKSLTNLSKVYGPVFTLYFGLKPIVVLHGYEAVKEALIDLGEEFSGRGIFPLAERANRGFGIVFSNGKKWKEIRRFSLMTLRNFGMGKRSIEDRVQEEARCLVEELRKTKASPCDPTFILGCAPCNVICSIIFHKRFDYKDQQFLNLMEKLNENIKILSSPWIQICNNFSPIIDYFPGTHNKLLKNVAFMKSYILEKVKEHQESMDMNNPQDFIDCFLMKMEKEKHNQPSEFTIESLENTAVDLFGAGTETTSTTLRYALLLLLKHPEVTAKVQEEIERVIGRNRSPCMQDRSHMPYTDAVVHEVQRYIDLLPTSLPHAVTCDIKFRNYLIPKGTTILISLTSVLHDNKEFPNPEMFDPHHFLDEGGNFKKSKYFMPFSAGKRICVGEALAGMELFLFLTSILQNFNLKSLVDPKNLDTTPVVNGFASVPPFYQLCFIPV
Chain of Voltage-gated inwardly rectifying potassium channel KCNH2 (Homo sapiens) (Q12809 whole entry, looked up): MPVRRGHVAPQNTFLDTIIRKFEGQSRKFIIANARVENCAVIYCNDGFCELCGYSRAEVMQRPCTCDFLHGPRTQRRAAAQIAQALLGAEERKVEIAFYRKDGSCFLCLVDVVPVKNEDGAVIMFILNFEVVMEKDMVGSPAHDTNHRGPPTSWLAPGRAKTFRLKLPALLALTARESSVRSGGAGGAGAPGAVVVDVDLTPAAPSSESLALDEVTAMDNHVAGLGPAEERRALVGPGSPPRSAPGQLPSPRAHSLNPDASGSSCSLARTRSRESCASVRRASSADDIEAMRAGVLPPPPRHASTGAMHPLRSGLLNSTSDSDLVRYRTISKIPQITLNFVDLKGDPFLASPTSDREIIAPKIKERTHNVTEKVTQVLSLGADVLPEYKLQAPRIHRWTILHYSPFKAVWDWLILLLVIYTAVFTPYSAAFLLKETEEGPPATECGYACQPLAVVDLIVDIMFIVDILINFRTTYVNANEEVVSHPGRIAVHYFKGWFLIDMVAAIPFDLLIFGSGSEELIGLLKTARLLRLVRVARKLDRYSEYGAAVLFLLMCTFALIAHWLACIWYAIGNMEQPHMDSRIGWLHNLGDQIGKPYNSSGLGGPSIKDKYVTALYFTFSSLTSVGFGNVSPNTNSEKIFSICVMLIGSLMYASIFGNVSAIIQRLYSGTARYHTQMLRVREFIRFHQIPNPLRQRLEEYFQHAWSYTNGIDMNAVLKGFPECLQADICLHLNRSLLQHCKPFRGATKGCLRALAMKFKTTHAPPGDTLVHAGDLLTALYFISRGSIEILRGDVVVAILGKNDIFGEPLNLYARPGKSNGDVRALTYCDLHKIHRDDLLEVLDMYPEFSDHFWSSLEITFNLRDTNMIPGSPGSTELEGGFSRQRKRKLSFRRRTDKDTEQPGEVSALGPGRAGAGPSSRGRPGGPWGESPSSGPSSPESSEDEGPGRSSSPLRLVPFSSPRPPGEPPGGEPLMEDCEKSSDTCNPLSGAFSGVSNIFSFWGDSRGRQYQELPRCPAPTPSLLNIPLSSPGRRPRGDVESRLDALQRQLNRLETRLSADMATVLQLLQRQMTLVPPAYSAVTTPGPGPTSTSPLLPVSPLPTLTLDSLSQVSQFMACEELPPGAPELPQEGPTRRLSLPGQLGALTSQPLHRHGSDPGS
Chain of Cytochrome P450 2D6 (Homo sapiens) (P10635 whole entry, looked up): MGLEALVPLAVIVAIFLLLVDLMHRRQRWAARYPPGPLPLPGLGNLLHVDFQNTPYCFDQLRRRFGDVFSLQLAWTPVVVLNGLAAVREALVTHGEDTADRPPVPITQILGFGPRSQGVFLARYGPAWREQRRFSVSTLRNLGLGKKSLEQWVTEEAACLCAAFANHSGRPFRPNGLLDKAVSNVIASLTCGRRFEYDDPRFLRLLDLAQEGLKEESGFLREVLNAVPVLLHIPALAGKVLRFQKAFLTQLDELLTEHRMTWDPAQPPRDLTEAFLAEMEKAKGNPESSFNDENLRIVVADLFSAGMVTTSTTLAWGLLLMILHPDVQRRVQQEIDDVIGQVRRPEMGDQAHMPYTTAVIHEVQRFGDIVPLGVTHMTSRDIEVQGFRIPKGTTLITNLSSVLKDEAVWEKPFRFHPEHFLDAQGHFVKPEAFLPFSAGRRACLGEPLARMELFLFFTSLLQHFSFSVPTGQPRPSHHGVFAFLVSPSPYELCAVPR
Chain of Cytochrome P450 1A2 (Homo sapiens) (P05177 whole entry, looked up): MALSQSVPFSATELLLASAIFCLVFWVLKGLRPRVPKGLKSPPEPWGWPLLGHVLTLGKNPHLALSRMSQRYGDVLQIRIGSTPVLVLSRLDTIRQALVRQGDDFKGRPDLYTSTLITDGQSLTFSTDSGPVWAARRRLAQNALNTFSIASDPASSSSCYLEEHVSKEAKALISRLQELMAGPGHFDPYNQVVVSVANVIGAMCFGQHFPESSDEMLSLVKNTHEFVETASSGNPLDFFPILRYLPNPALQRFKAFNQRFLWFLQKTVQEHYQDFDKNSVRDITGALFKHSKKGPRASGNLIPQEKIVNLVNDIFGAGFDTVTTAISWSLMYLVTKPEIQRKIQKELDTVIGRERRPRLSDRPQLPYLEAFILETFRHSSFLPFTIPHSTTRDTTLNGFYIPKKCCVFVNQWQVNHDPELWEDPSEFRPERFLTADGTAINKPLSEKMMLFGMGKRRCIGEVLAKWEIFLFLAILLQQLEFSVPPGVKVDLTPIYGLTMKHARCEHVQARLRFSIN
Chain of Cytochrome P450 3A4 (Homo sapiens) (P08684 whole entry, looked up): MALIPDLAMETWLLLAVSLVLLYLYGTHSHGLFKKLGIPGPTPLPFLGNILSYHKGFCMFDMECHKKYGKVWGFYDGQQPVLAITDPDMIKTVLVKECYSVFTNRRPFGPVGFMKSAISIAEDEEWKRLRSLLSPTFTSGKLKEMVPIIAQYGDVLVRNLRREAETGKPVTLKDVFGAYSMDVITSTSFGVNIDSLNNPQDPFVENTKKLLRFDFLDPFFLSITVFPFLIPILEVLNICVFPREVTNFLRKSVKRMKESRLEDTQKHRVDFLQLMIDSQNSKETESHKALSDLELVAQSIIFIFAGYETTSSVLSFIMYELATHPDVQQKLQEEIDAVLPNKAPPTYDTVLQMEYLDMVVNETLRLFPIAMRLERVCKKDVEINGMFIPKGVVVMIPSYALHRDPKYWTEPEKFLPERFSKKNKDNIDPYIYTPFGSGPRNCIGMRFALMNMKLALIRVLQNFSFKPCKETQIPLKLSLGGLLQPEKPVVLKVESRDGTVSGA
Chain of Nuclear receptor subfamily 1 group I member 2 (Homo sapiens) (O75469 whole entry, looked up): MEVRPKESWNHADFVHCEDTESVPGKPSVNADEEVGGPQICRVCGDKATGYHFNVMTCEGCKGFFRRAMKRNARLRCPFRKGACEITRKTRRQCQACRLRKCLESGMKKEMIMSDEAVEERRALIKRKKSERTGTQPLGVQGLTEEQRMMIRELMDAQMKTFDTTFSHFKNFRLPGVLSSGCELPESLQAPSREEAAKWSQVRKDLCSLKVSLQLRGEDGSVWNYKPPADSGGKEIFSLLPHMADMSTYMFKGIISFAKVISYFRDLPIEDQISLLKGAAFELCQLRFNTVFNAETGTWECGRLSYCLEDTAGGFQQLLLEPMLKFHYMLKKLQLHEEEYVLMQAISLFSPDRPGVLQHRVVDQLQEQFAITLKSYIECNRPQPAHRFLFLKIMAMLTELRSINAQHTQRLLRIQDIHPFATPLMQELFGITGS
Chain of Nuclear receptor subfamily 1 group I member 2 (Rattus norvegicus) (Q9R1A7 whole entry, looked up): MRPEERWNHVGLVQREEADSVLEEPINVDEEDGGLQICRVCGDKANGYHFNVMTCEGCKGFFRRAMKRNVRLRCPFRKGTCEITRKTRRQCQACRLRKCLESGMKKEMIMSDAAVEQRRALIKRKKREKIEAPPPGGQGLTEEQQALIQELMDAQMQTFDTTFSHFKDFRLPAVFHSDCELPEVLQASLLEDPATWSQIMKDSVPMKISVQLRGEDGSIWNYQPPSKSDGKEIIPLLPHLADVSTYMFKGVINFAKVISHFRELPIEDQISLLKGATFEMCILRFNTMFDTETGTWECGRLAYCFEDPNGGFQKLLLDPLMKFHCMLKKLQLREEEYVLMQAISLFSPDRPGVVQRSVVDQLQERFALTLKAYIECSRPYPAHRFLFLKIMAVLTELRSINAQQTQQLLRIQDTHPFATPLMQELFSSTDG
Chain of Cytochrome P450 2C19 (Homo sapiens) (P33261 whole entry, looked up): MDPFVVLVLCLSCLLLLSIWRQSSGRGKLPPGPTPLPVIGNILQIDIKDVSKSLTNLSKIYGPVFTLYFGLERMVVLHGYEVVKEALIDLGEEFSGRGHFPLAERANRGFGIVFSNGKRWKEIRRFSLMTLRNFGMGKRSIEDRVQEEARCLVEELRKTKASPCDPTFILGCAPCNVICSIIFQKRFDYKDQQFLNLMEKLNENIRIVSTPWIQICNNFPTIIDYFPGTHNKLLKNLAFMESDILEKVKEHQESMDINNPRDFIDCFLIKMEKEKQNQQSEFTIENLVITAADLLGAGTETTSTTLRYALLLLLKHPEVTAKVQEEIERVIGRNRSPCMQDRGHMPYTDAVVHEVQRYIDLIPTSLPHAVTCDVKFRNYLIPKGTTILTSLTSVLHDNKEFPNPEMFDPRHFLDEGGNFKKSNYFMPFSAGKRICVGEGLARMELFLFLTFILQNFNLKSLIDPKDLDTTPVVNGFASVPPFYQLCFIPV

For `O=C[O][Al]([O]C=O)[O]C=O`, the molecule was called inactive in assay [1], in [2], in assay [3], in assay [4], in assay [5] and in assay [6]. The result in [7] and in assay [8] was inactive. Besides, the Potency entry in assay [9], in assay [10], in assay [11], in [12], in [13] and in assay [14] was “inactive” each time.

On to `CCC/C=C(\C=O)CC`, for which the outcome in [1], in [2], in assay [3], in [4], in assay [5] and in assay [6] was inactive. In addition, the molecule was classed as inactive in assay [7] and in assay [8]. In addition, the Potency entry in assay [15], in [10] and in assay [13] was “inactive” in each case. The results for the Potency in assay [11] and in assay [14] were 63.3 µM (active) and 39.9 µM (active), respectively.

For the molecule `C#CCN[C@@H]1CCc2ccccc21`, the call in assay [1], in assay [2], in assay [3], in [4], in assay [5] and in [6] was inactive. For the same molecule, the molecule was classed as inactive in assay [7] and in [8]. The Potency result in [9], in [17], in assay [18], in assay [19], in assay [11] and in assay [13] was “inactive” each time. In assay [14], the Potency result was “inactive”. Besides, the max activation in [16] is -3.04%. Further, the values for the Potency in [10] and in assay [12] were 27.5 µM (active) and 5.12 µM (active), respectively.

For `O=Cc1cc2ccccc2o1`, the outcome in assay [1], in [2], in [3], in assay [4], in assay [5] and in assay [6] was inactive. Further, in [7], the call was inactive. The Potency entry in assay [15], in assay [9], in assay [11], in assay [13] and in assay [14] was “inactive” each time. Moreover, in assay [12], the Potency was 31.7 µM (active).

For `Cn1nnc2c(C(N)=O)ncn2c1=O`, the call in [1], in [2], in assay [3], in assay [4], in assay [5] and in assay [6] was inactive. For the same molecule, the molecule was classed as inactive in assay [8]. Moreover, the Potency entry in assay [15], in assay [9], in assay [17], in [18], in assay [11] and in assay [12] was “inactive” each time. Besides, the Potency result in assay [13] and in [14] was “inactive” each time. Further, in assay [16], the max activation is -4.63%.

`OCC(O)CN1CCN(c2ccccc2)CC1` (stereo not drawn): the outcome in [1], in assay [2], in assay [3], in assay [4], in [5] and in assay [6] was inactive. In addition, the outcome in assay [7] and in assay [8] was inactive. The Potency result in assay [15], in assay [9], in assay [11], in assay [12], in assay [13] and in [14] was “inactive” throughout.

For `NCCOCCN`, the call in [1], in [2], in assay [3], in [4], in [5] and in assay [6] was inactive. The molecule was called inactive in assay [7] and in assay [8]. The Potency entry in [15], in [9], in assay [11], in [13] and in [14] was “inactive” each time. The Potency in assay [12] is 17.8 µM (active).

Turning to `CCOC(CN1CCN(CC(C)C(=O)c2ccccc2)CC1)c1ccccc1` (stereo not drawn), the activity change, negative = cytotoxicity is -11.2% [at 15.8 µM] in assay [1], -0.628% [at 19 µM] in assay [5], 0.23% [at 19 µM] in assay [15] and -1.17% [at 19 µM] in assay [8]. In addition, the activation is -2.36% [at 15.8 µM] in [2] and 0.148% [at 11.8 µM] in assay [4]. In addition, in [3], the activity, negative = inhibition was -3.1% [at 10.5 µM]. Besides, the caspase activation in assay [6] is 0.292% [at 19 µM]. The Potency in assay [9] is 14.6 µM (active); in [18] it was 10 µM (active); in assay [10] it was 0.213 µM (active). In addition, the max activation in assay [16] was 1.41%. The activity change, negative = inhibition in [12] is 12.6% [at 23.6 µM]; in assay [14], 51.9% [at 23.6 µM].

Regarding `CC(O)COC(C)(C)C` (stereo not drawn), the molecule was classed as inactive in assay [1], in assay [2], in assay [3], in assay [4], in assay [5] and in [6]. Further, the outcome in [7] and in assay [8] was inactive. The Potency result in [15], in assay [9], in assay [13] and in assay [14] was “inactive” in each case.
